Experimental data from PubChem BioAssay (NCI).
Compounds without any hit were thinned out: in the full panel of roughly 83,000, 20% have a hit.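 The test compound was applied at a single concentration to cells in 96-well plates for 48 hours, and percent growth was recorded.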 Active and inactive are the calls of the source. How the source made its calls: active means growth percent below 10; inactive means the rest.

What was measured:
Assay in all cases: NCI-60 one-dose screen, 48 h (100 = growth as untreated, 0 = no growth, -100 = all killed)
Settings in all cases: 10 µM unless noted
NCI-H23 lung = tested on: NCI-H23 lung
NCI-H226 lung = tested on: NCI-H226 lung
NCI-H322M lung = tested on: NCI-H322M lung
HOP-62 NSCLC = tested on: HOP-62 NSCLC
NCI-H460 lung = tested on: NCI-H460 lung
HOP-92 NSCLC = tested on: HOP-92 NSCLC
NCI-H522 lung = tested on: NCI-H522 lung
A549/ATCC NSCLC = tested on: A549/ATCC NSCLC
786-0 renal = tested on: 786-0 renal
DU-145 prostate = tested on: DU-145 prostate
K-562 leukemia = tested on: K-562 leukemia
MALME-3M melanoma = tested on: MALME-3M melanoma
MDA-MB-231 breast = tested on: MDA-MB-231 breast
RXF 393 renal = tested on: RXF 393 renal
SF-268 CNS = tested on: SF-268 CNS
SF-295 CNS = tested on: SF-295 CNS
SF-539 CNS = tested on: SF-539 CNS
UACC-257 melanoma = tested on: UACC-257 melanoma
M14 melanoma = tested on: M14 melanoma

Measured: growth

COc1cc2nc(Nc3ccc(F)cc3)nc(N)c2cc1OC
inactive: NCI-H23 lung 95.1% | NCI-H226 lung 81.7% | NCI-H322M lung 95.4% | HOP-62 NSCLC 112% | NCI-H460 lung 99.5% | HOP-92 NSCLC 63.9% | NCI-H522 lung 92% | A549/ATCC NSCLC 92.6% | 786-0 renal 87.1% | DU-145 prostate 93.5% | K-562 leukemia 77.8% | MALME-3M melanoma 105% | MDA-MB-231 breast 81.7% | RXF 393 renal 54.5% | SF-268 CNS 90% | SF-539 CNS 95.5% | UACC-257 melanoma 102% | M14 melanoma 107%
active: SF-295 CNS -2.33%

O=C(NC(=S)Nc1ccc(-c2nc3ccccc3[nH]2)cc1)c1ccc2ccccc2c1
inactive: NCI-H23 lung 58.1% | NCI-H226 lung 51.1% | NCI-H322M lung 21.5% | NCI-H522 lung 63.2% | A549/ATCC NSCLC 26.3% | DU-145 prostate 18.8% | K-562 leukemia 59.9% | SF-268 CNS 51% | SF-295 CNS 19.7% | UACC-257 melanoma 49.2% | M14 melanoma 38%
active: HOP-62 NSCLC 8.8% | NCI-H460 lung 5.41% | HOP-92 NSCLC -1.16% | 786-0 renal -67.5% | MALME-3M melanoma -12% | MDA-MB-231 breast -18.6% | RXF 393 renal -66.3% | SF-539 CNS -30.8%

Cc1cc(-c2noc(C(F)(F)F)n2)ccc1N1CCN(c2cc(C(=O)N(C)C)no2)CC1
inactive: NCI-H23 lung 55.6% | NCI-H226 lung 55.8% | NCI-H322M lung 101% | HOP-62 NSCLC 68.1% | NCI-H460 lung 75.7% | HOP-92 NSCLC 63.5% | NCI-H522 lung 57% | A549/ATCC NSCLC 67.3% | 786-0 renal 80.4% | DU-145 prostate 85.2% | K-562 leukemia 33.1% | MALME-3M melanoma 78.5% | MDA-MB-231 breast 69.6% | RXF 393 renal 105% | SF-268 CNS 82.2% | SF-295 CNS 49.8% | SF-539 CNS 86.1% | UACC-257 melanoma 54% | M14 melanoma 81.5%

COc1ccc(Oc2nc(Nc3ccc(N4CCCCC4)nc3)ncc2NC(=O)c2cc(OC)cc(OC)c2)cc1
inactive: NCI-H23 lung 68.8% | NCI-H226 lung 60.2% | NCI-H322M lung 48.9% | HOP-62 NSCLC 42.5% | NCI-H460 lung 19% | HOP-92 NSCLC 76.4% | NCI-H522 lung 26.6% | A549/ATCC NSCLC 41.6% | 786-0 renal 39.6% | DU-145 prostate 40.7% | K-562 leukemia 18.6% | MALME-3M melanoma 64.4% | MDA-MB-231 breast 61.5% | RXF 393 renal 41% | SF-268 CNS 46.3% | SF-295 CNS 23.7% | SF-539 CNS 21.3% | UACC-257 melanoma 59.4% | M14 melanoma 32.3%

Cc1ccc(/C(=N\N=C(N)N)c2ccccc2)cc1
inactive: NCI-H23 lung 16.6% | NCI-H322M lung 56.6% | HOP-92 NSCLC 27.3% | A549/ATCC NSCLC 16.9% | DU-145 prostate 10.4% | MALME-3M melanoma 61.8% | RXF 393 renal 10.4% | SF-268 CNS 36.1% | UACC-257 melanoma 59%
active: NCI-H226 lung -4.14% | HOP-62 NSCLC -30.4% | NCI-H460 lung 2.74% | NCI-H522 lung -11.8% | 786-0 renal -70.3% | K-562 leukemia 0.175% | MDA-MB-231 breast 2.26% | SF-295 CNS 1.44% | SF-539 CNS -24.2% | M14 melanoma -43.5%

CC(C)(C)c1ccc(C(=O)Nc2sc3c(c2C(N)=O)CCC(=O)C3)cc1
inactive: NCI-H226 lung 30.8% | NCI-H322M lung 62.6% | HOP-62 NSCLC 26.5% | A549/ATCC NSCLC 15.1% | 786-0 renal 23.8% | DU-145 prostate 24.7%
active: NCI-H23 lung -15% | NCI-H460 lung -10.7% | HOP-92 NSCLC -22.7% | NCI-H522 lung -10.2% | K-562 leukemia 4.82% | MALME-3M melanoma -53.4% | MDA-MB-231 breast -59.5% | RXF 393 renal -22.4% | SF-268 CNS -2.29% | SF-295 CNS -48.3% | SF-539 CNS -77.8% | UACC-257 melanoma -30.4% | M14 melanoma -49.2%

CC(C)(C)CC(C)(C)Nc1c(-c2ccc(-c3ccccc3)cc2)nc2cnccn12
inactive: NCI-H23 lung 91.5% | NCI-H226 lung 87.4% | NCI-H322M lung 81.5% | HOP-62 NSCLC 79.9% | NCI-H460 lung 80% | HOP-92 NSCLC 93.3% | NCI-H522 lung 37.5% | A549/ATCC NSCLC 56.4% | 786-0 renal 80.6% | DU-145 prostate 94.9% | K-562 leukemia 62.7% | MALME-3M melanoma 108% | MDA-MB-231 breast 90.6% | RXF 393 renal 94.4% | SF-268 CNS 81.5% | SF-295 CNS 97.6% | SF-539 CNS 90.5% | UACC-257 melanoma 83.3% | M14 melanoma 89.2%

CNC1(C#N)CCN(Cc2ccccc2)CC1
inactive: NCI-H23 lung 97.6% | NCI-H226 lung 104% | NCI-H322M lung 336% | HOP-62 NSCLC 87.2% | NCI-H460 lung 108% | HOP-92 NSCLC 85.1% | NCI-H522 lung 90.1% | A549/ATCC NSCLC 98.1% | 786-0 renal 73.1% | DU-145 prostate 113% | K-562 leukemia 104% | MALME-3M melanoma 226% | MDA-MB-231 breast 112% | RXF 393 renal 99.1% | SF-268 CNS 100% | SF-295 CNS 95.2% | SF-539 CNS 100% | UACC-257 melanoma 101% | M14 melanoma 94%
